Data reported in ChEMBL document CHEMBL1157539, “Thousands of chemical starting points for antimalarial lead identification” (Nature, 2010).

The molecules below were run on HepG2 (assay: GSK_TCMDC: Percent inhibition of human HepG2 cell line. Test compounds present at 10uM.).
Format: functional

| Structure (SMILES) | Inhibition [%] |
| --- | --- |
| Cl.Oc1ccccc1Nc1nc(NCc2ccco2)c2ccccc2n1 | 0 |
| COc1cc(-c2cc3cc(Cl)c(Cl)cc3[nH]2)ccc1C(=O)NCCC1CCCN1C.O=C(O)C(F)(F)F (stereo not given) | 20 |
| COc1ccccc1C1CCN(C2CCC(NC(=O)c3cc4ccccc4[nH]3)CC2)CC1 (stereo not given) | 49 |
| CC(C)Cc1ccc(N2CCN(CCCCNC(=O)c3ccc(NC(=O)c4ccc(Cl)c(Cl)c4)cc3)CC2)cc1 | 21 |
| Oc1ccc(-c2ccccc2)cc1CN1CCCCCC1 | 6 |
